# Experimental data taken from PubChem BioAssay AID1276 (Columbia University Molecular Screening Center, 2008).
# Hit rate of the full screen: of about 190,000 compounds, about 2,000 (1.1%) were called active.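 The calls were made as follows: active = activation above a set limit, based on mean plus 3 SD of controls (cut at about 140% in these data); inconclusive = one replicate above the limit, the other below; inactive = the rest.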 Only a selection was taken, and actives are over-represented in it overall.
# Test: activators of APP 5'UTR luciferase reporter, primary screen, SH-SY5Y cells (AID 1276)
# Details: SH-SY5Y APP 5'UTR luciferase reporter, luminescence; at 2 µM; active compounds read high; zero percent = DMSO vehicle wells
row,SMILES,activation
1,CCOc1nc(-c2ccc(OC)cc2)ccc1-c1noc(-c2cc(OC)c(OC)c(OC)c2)n1,-12.3% (inactive)
2,COc1ccc(-c2nc(-c3ccccc3)no2)c(OC)c1,139% (active)
3,N#Cc1c(-c2ccc(Cl)cc2)c2c([nH]c1=S)CCCC2,15.9% (inactive)
4,O=C(O)CCS(=O)(=O)c1ccc(-c2ccccc2)cc1,-3.35% (inactive)
5,O=C(NC1CC1)C1CCCN(C(=O)NC2CCCCC2)C1 (stereo unspecified),18.2% (inactive)
6,COc1cc(NC(=O)c2cccs2)ccc1NC(=O)c1ccccc1Cl,37.2% (inactive)
7,COc1cccc(N(Cc2nnc3n2CCCCC3)C(=O)Nc2ccccc2F)c1,3.63% (inactive)
8,COc1ccc(-c2nn3c(-c4ccccc4)nnc3s2)cc1OC,12.1% (inactive)
9,CCCCSc1nc2ccccc2[nH]1,27.4% (inactive)
10,O=C(NCCOc1ccccc1Cl)C(=O)Nc1ccccc1,0.2% (inactive)
11,CC[n+]1c(C)n(-c2ccccc2)c2ccc(NC(C)=O)cc21,19.1% (inactive)
12,CC(C)C(=O)Nc1cccc(C(=O)Nc2ccc3c(c2)OCO3)c1,138% (active)
13,CC1CN(C(=S)SCC(=O)c2ccccc2)CC(C)O1 (stereo unspecified),-2.53% (inactive)
14,CC(C)(C)CN1CCNC(=O)C1CC(=O)NC1Cc2ccccc2C1 (stereo unspecified),-10.9% (inactive)
15,COc1ccc(C(=O)Nc2ccc3c(c2)OCO3)cc1OC,35.6% (inactive)
16,O=C(Nc1cccc(O)c1)c1ccc(C(=O)c2ccccc2)o1,155% (active)
17,Clc1ncn(CCOc2ccccc2)c1Cl,-15.2% (inactive)
18,Cc1ccc(C(=O)N2CCN(S(=O)(=O)N3CCOCC3)CC2)cc1,0.65% (inactive)
19,CCN(CC)c1ccc2c(Nc3ccccc3)c(C=O)c(=O)oc2c1,-11.3% (inactive)
20,CN1CCN(CCC(=O)N/N=C/C=C2\N(C)c3ccccc3C2(C)C)CC1,8.29% (inactive)
21,O=C(Nc1cccc(Cl)c1)c1cc([N+](=O)[O-])ccc1N1CCN(CCO)CC1,-1.04% (inactive)

row,SMILES,activation
1,CC(=O)Nc1ccc(-c2csc(NC(=O)Nc3ccccc3)n2)cc1,-14.7% (inactive)
2,CC(C)CNC(=S)NC(=O)c1ccc(Cl)cc1,37.3% (inactive)
3,Cc1nc(SCC(=O)Nc2cc(C)on2)c2c3c(sc2n1)CCCC3,-10.6% (inactive)
4,O=C(O)c1cccc(N2C(=O)Nc3ccccc3N2O)c1,27.8% (inactive)
5,Cc1ccc2nc(-c3ccc(NC(=O)CN(C)S(=O)(=O)c4ccccc4)cc3)sc2c1,190% (active)
6,COC(=O)c1sccc1NC(=O)c1csc2c1CCCC2,-8.07% (inactive)
7,Cc1cc(C)nc(Nc2cc([N+](=O)[O-])ccc2C)n1,-6.89% (inactive)
8,Cc1ccc(CN(Cc2cccnc2)C(=S)Nc2cc(Cl)ccc2C)cc1,2.52% (inactive)
9,O=C(c1cc(-c2cccs2)on1)N1CCCCC1,138% (active)
10,COc1ccc2nc(NC(=O)c3ccc(Br)s3)sc2c1,136% (active)
11,CN(c1ccc(C(=O)NCCC2=CCCCC2)cc1)S(C)(=O)=O,76% (inactive)
12,Fc1ccc2nc(N3CCCCC3)sc2c1,112% (inactive)
13,Nc1nc(-c2sc3nc4c(cc3c2N)CCCC4)nc(N2CCOCC2)n1,45.3% (inactive)
14,CCOc1ccc(CN2CCN(Cc3ccon3)CC2CCO)cc1 (stereo unspecified),7.1% (inactive)
15,CC1=CC=CC2=N/C(=N\S(=O)(=O)c3ccc(F)cc3F)c3ccccc3CN12,27% (inactive)
16,O=C(O)/C=C/c1cn(-c2ccccc2)nc1-c1cccs1,-9.09% (inactive)
17,COc1ccc(C(=S)Nc2ccccc2)cc1,68.3% (inactive)
18,NC(=O)COC(=O)/C=C/c1ccc2ccccc2n1,2.32% (inactive)
19,COc1ccc(C2CC(c3cccs3)=Nc3ccccc3S2)cc1OC (stereo unspecified),2.96% (inactive)
20,CC(Nc1ccccc1)c1cccnc1 (stereo unspecified),-12.4% (inactive)
21,Cc1ccc(NC(=O)Nc2ccc3oc(C)nc3c2)cc1,145% (active)

row,SMILES,activation
1,O=C(Nc1ccccc1)Nc1nc2ccccc2s1,212% (active)
2,CC(C)c1ccc(NC(=O)NC2CCCCC2)cc1,139% (active)
3,CNC(=S)N1N=C(c2ccccc2)CC1c1ccc(Br)cc1 (stereo unspecified),16.3% (inactive)
4,O=C(Nc1cccn(Cc2ccccc2Cl)c1=O)NC1CCCCC1,19.9% (inactive)
5,COC(=O)c1ccc(/C=N/N2C(C)CCCC2C)cc1 (stereo unspecified),53% (inactive)
6,CCc1ccc(NC2Nc3cc(C)nn3S2)cc1 (stereo unspecified),166% (active)
7,O=C(Nc1cccc(-c2nc3ncccc3o2)c1)c1ccco1,-10.6% (inactive)
8,O=C(NCCc1ccccc1)c1ccc(OCCOc2ccccc2)cc1,4.18% (inactive)
9,O=C(Nc1ccc(NC(=O)c2cccs2)cn1)c1ccco1,148% (active)
10,COc1ccc(Br)cc1C(=O)NC(=S)Nc1cc(-c2nc3ccccc3[nH]2)ccc1C,21.4% (inactive)
11,CCOc1ccc(C(=O)NC(=S)Nc2ccc(N3CCOCC3)c(Cl)c2)cc1[N+](=O)[O-],-10.7% (inactive)
12,CCCC1(C(=O)OC)NC(c2ccco2)C2C(=O)N(C)C(=O)C21 (stereo unspecified),9.69% (inactive)
13,O=C(O)CSCc1nc2ccccc2s1,-3.48% (inactive)
14,CC(NC(=S)Nc1ccc(OC(F)F)cc1)c1ccc(F)cc1 (stereo unspecified),-4.54% (inactive)
15,CC1Cc2ccccc2N1C(=O)CSc1nnc(C2CC2)n1C (stereo unspecified),23.3% (inactive)
16,Cc1ccc(OCC(=O)Nc2ccc(S(=O)(=O)Nc3ccccn3)cc2)cc1,0.31% (inactive)
17,Cc1cccc(-n2c(O)c(C=Nc3ccccc3N)c(=O)[nH]c2=O)c1,148% (active)
18,COc1ccc(OC)c(/C=C/C(=O)OCC(=O)Nc2ccc3c(c2)OCCO3)c1,-19.2% (inactive)
19,S=C(NCc1ccco1)Nc1ccc2c(c1)OCCO2,18.6% (inactive)
